# Reference: the supplement of paper PMC8728848
# The full list was thinned out, with the strongest signals kept by preference.
# How the values were obtained:
# Assay in all cases: glycan array binding signal (z-score within array); higher = stronger binding
# Conditions in all cases: glycan notation: IUPAC condensed, linker removed
# [1] = molecular target: Man(a1-2)Man(a1-3)[Man(a1-2)Man(a1-6)]Man
# In short: (§1)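 Glycan array data came from 3228 arrays in the Consortium for Functional Glycomics database, and only arrays with an available protein sequence were kept. Glycan names were put into IUPAC-condensed notation, and columns mapping to the same glycan were averaged. The binding signal is a within-array Z-score, averaged across arrays of one protein sequence run at different concentrations or buffers and across linkers. A negative Z-score can be read as non-binding.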
# [2] = molecular target: Man(a1-2)Man(a1-6)[Man(a1-3)]Man(a1-6)[Man(a1-2)Man(a1-2)Man(a1-3)]Man
# In short: as §1
# Man(a1-3)[Man(a1-6)]Man = molecular target: Man(a1-3)[Man(a1-6)]Man
# In short: as §1
# [3] = molecular target: Man(a1-3)[Man(a1-6)]Man(a1-6)[Man(a1-3)]Man
# In short: as §1
# Neu5Ac(a2-3)Gal = molecular target: Neu5Ac(a2-3)Gal
# In short: as §1
# [4] = molecular target: Neu5Ac(a2-3)Gal6S(b1-4)GlcNAc
# In short: as §1
# [5] = molecular target: Neu5Ac(a2-6)GlcNAc(b1-4)GlcNAc
# In short: as §1
# [6] = molecular target: Neu5Ac(a2-8)Neu5Ac(a2-8)Neu5Ac
# In short: as §1
# [7] = molecular target: Neu5Ac(a2-8)Neu5Ac(a2-8)Neu5Ac(a2-3)Gal(b1-4)Glc
# In short: as §1
# [8] = molecular target: Neu5Ac9Ac(a2-3)Gal(b1-3)GlcNAc
# In short: as §1
# [9] = molecular target: Neu5Gc(b2-6)Gal(b1-4)GlcNAc
# In short: as §1
binder,measurement,setting,value
"PGP3 (Chlamydia trachomatis), P0CE18 (protein) MGNSGFYLYNTQNCVFADNIKVGQMTEPLKDQQIILGTTSTPVAAKMTASDGISLTVSNNPSTNASITIGLDAEKAYQLILEKLGDQILGGIADTIVDSTVQDILDKITTDPSLGLLKAFNNFPITNKIQCNGLFTPRNIETLLGGTEIGKFTVTPKSSGSMFLVSADIIASRMEGGVVLALVREGDSKPYAISYGYSSGVPNLCSLRTRIINTGLTPTTYSLRVGGLESGVVWVNALSNGNDILGITNTSNVSFLEVIPQTNA",glycan array binding signal (z-score),[1],0.09
same,glycan array binding signal (z-score),[2],0.585
same,glycan array binding signal (z-score),Man(a1-3)[Man(a1-6)]Man,-0.232
same,glycan array binding signal (z-score),[3],0.157
same,glycan array binding signal (z-score),Neu5Ac(a2-3)Gal,0.478
same,glycan array binding signal (z-score),[4],2.5
same,glycan array binding signal (z-score),[5],-1.37
same,glycan array binding signal (z-score),[6],1.11
same,glycan array binding signal (z-score),[7],2.79
same,glycan array binding signal (z-score),[8],2.73
same,glycan array binding signal (z-score),[9],-1.1
